This passage reports outcome and AC50 results from PubChem BioAssay (EPA / NIEHS).

Read-out in experiment [1]: Transforming growth factor beta 1 (TGFb1), TGFB1 (gene 7040)
The experiment is described as follows: BSK_KF3CT_TGFb1: BioMAP Diversity Plus: KF3CT Assay for Transforming growth factor beta 1 (TGFb1) Biomarker Activity (AID 2283072). The settings on record: primary human keratinocytes with fibroblasts; actives raise or lower the signal. Summed up:
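KF3CT co-culture (keratinocytes + fibroblasts), 24 h exposure → TGF-b1 ELISA → bidirectional fit, DMSO = baseline. Parallel SRB total-protein staining (0.1% SRB, 10% TCA fixation, 560 nm) for cytotoxicity.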

Read-out in experiment [2]: C-C motif chemokine 2 (Homo sapiens) (UniProt P13500)
The experiment is described as follows: BSK_KF3CT_MCP1: BioMAP Diversity Plus: KF3CT Assay for Monocyte Chemoattractant Protein 1 (MCP1/CCL2) Biomarker Activity (AID 2283073). The settings on record: primary human keratinocytes with fibroblasts; actives raise or lower the signal. A digest of the protocol:
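KF3CT skin co-culture (keratinocytes/foreskin fibroblasts), 24 h post-dose; MCP-1 by ELISA; gain/loss of signal fit bidirectionally vs DMSO baseline.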

Read-out in experiment [3]: Matrix Metallopeptidase 9 (MMP9), MMP9 (gene 4318)
As to the kind of experiment: BSK_KF3CT_MMP9: BioMAP Diversity Plus: KF3CT Assay for Matrix Metallopeptidase 9 (MMP9) Biomarker Activity (AID 2283074). The settings on record: primary human keratinocytes with fibroblasts; actives raise or lower the signal. Summed up:
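ELISA read-out of MMP-9 at 24 h post-dosing in a co-culture of human skin keratinocytes and foreskin fibroblasts. Gain or loss of signal was fitted in both directions against DMSO.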

Read-out in experiment [4]: CD40, CD40 (gene 958)
The experiment is described as follows: BSK_LPS_CD40: BioMAP Diversity Plus: LPS Assay for CD40 Biomarker Activity (AID 2283076). The following applies: primary human HUVEC with PBMC; actives raise or lower the signal. A digest of the protocol:
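ELISA readout of CD40 in HUVEC/PBMC co-culture (BSK_LPS system), 24 h post-dosing; bidirectional curve fit, DMSO baseline; parallel SRB total-protein staining for cytotoxicity.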

Read-out in experiment [5]: E-selectin (Homo sapiens) (UniProt P16581)
The experiment is described as follows: BSK_LPS_Eselectin: BioMAP Diversity Plus: LPS Assay for Eselectin Biomarker Activity (AID 2283077). The following applies: primary human HUVEC with PBMC; actives raise or lower the signal. A digest of the protocol: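 ELISA readout of E-selectin, 24 h post-dose, HUVEC + PBMC co-culture (LPS system). Gain or loss of signal vs DMSO baseline, bidirectional fit.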

Read-out in experiment [6]: Interleukin-8 (IL8), CXCL8 (gene 3576)
As to the kind of experiment: BSK_LPS_IL8: BioMAP Diversity Plus: LPS Assay for Interleukin-8 (IL8) Biomarker Activity (AID 2283078). The following applies: primary human HUVEC with PBMC; actives raise or lower the signal. A digest of the protocol:
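HUVEC + PBMC co-culture, LPS-activated; test chemicals dosed, IL-8 read by ELISA at 24 h. Bidirectional curve fit vs DMSO baseline (gain or loss of signal).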

Experiment [7] is described as follows: BSK_LPS_SRB: Viability Assessment in the BioMAP Diversity Plus: LPS Assay (AID 2283079).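 Further: total protein by sulforhodamine B absorbance as a cytotoxicity measure; measured one day after compound addition.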 The following applies: primary human HUVEC with PBMC. Summed up:
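HUVEC + PBMC co-culture, LPS-stimulated; compound 24 h. 10% TCA fix, 0.1% SRB stain, A560. Bidirectional fit vs DMSO.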

Read-out in experiment [8]: Interleukin-1 alpha (IL1a), IL1A (gene 3552)
The experiment is described as follows: BSK_LPS_IL1a: BioMAP Diversity Plus: LPS Assay for Interleukin-1 alpha (IL1a) Biomarker Activity (AID 2283080). The settings on record: primary human HUVEC with PBMC; actives raise or lower the signal. A digest of the protocol: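 HUVEC/PBMC co-culture, LPS system; 24 h after dosing; IL-1a by ELISA; gain or loss of signal fitted bidirectionally vs DMSO baseline.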

The nature of experiment [9]: BSK_LPS_PGE2: BioMAP Diversity Plus: LPS Assay for Prostaglandin E2 (PGE2) Biomarker Activity (AID 2283082).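 On AC50: secreted prostaglandin E2 measured by ELISA in LPS-stimulated co-culture.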 The settings on record: primary human HUVEC with PBMC; actives raise or lower the signal. A digest of the protocol:
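Compounds were added to the LPS co-culture of endothelium and PBMC, and PGE2 was measured by ELISA after 24 h. Responses in either direction were fitted with DMSO as baseline.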

Read-out in experiment [10]: Macrophage colony-stimulating factor (MCSF), CSF1 (gene 1435)
As to the kind of experiment: BSK_LPS_MCSF: BioMAP Diversity Plus: LPS Assay for Macrophage colony-stimulating factor (MCSF) Biomarker Activity (AID 2283083). The settings on record: primary human HUVEC with PBMC; actives raise or lower the signal. Summed up:
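HUVEC + PBMC co-culture (human primary), 24 h post-dose; M-CSF by ELISA; gain/loss of signal fitted bidirectionally vs DMSO baseline.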

Read-out in experiment [11]: Tissue Factor, F3 (gene 2152)
As to the kind of experiment: BSK_LPS_TissueFactor: BioMAP Diversity Plus: LPS Assay for Tissue Factor Biomarker Activity (AID 2283084). The following applies: primary human HUVEC with PBMC; actives raise or lower the signal. A digest of the protocol:
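HUVEC/PBMC co-culture, LPS-activated; CD142 ELISA read 24 h post-dose; bidirectional curve fit vs DMSO negative control.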

Read-out in experiment [12]: Tumor necrosis factor (Homo sapiens) (UniProt P01375)
As to the kind of experiment: BSK_LPS_TNFa: BioMAP Diversity Plus: LPS Assay for Tumour Necrosis Factor alpha (TNFa) Biomarker Activity (AID 2283085). The settings on record: primary human HUVEC with PBMC; actives raise or lower the signal. A digest of the protocol:
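Cells (umbilical vein endothelium plus peripheral blood mononuclear cells) were dosed with chemical, incubated 24 h, then TNFa was quantified by ELISA; values derive from bidirectional fitting with DMSO as baseline.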

Read-out in experiment [13]: Vascular cell adhesion molecule 1 (VCAM1), VCAM1 (gene 7412)
As to the kind of experiment: BSK_LPS_VCAM1: BioMAP Diversity Plus: LPS Assay for Vascular cell adhesion molecule 1 (VCAM1) Biomarker Activity (AID 2283086). The settings on record: primary human HUVEC with PBMC; actives raise or lower the signal. Summed up: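 Cells are dosed in an LPS-stimulated endothelial/mononuclear co-culture and, after 24 h, VCAM-1 is quantified by ELISA. Activity in either direction is fitted relative to the DMSO negative control.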

Read-out in the next experiment: CD38, CD38 (gene 952)
The experiment is described as follows: BSK_SAg_CD38: BioMAP Diversity Plus: SAg Assay for CD38 Biomarker Activity (AID 2283087). The following applies: primary human HUVEC with PBMC; actives raise or lower the signal. Summed up:
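CD38 quantified by ELISA (fluorescence) in a superantigen-activated endothelial cell–PBMC co-culture at 24 h post-dose. Activity fitted in both directions relative to DMSO; parallel SRB and Alamar Blue cytotoxicity read-outs.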

Read-out in experiment [14]: CD40, CD40 (gene 958)
As to the kind of experiment: BSK_SAg_CD40: BioMAP Diversity Plus: SAg Assay for CD40 Biomarker Activity (AID 2283088). The following applies: primary human HUVEC with PBMC; actives raise or lower the signal. Summed up: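 HUVEC/PBMC co-culture, 24 h post-dose; CD40 by ELISA, fluorescence intensity; bidirectional fit vs DMSO negative control.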

Read-out in a further experiment: CD69, CD69 (gene 969)
The experiment is described as follows: BSK_SAg_CD69: BioMAP Diversity Plus: SAg Assay for CD69 Biomarker Activity (AID 2283089). The following applies: primary human HUVEC with PBMC; actives raise or lower the signal. A digest of the protocol:
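HUVEC co-cultured with PBMC were dosed with chemical, and CD69 was measured by ELISA with fluorescence read-out 24 h later. Bidirectional curve fitting used DMSO as negative control and activity baseline.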

Read-out in experiment [15]: Monocyte Chemoattractant Protein-1 (MCP1), CCL2 (gene 6347)
The experiment is described as follows: BSK_SAg_MCP1: BioMAP Diversity Plus: SAg Assay for Monocyte Chemoattractant Protein-1 (MCP1) Biomarker Activity (AID 2283090). The following applies: primary human HUVEC with PBMC; actives raise or lower the signal. Summed up: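 Values derive from bidirectional fitting of ELISA-measured MCP1 against DMSO controls. Readings were taken 24 h after dosing human vascular endothelial cells co-cultured with peripheral blood mononuclear cells under superantigen stimulation.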

Read-out in experiment [16]: E-selectin (Homo sapiens) (UniProt P16581)
As to the kind of experiment: BSK_SAg_Eselectin: BioMAP Diversity Plus: SAg Assay for Eselectin Biomarker Activity (AID 2283091). The following applies: primary human HUVEC with PBMC; actives raise or lower the signal. A digest of the protocol: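 E-selectin ELISA readout at 24 h post-dosing in human umbilical vein endothelial cell/PBMC co-culture; gain or loss of signal fitted relative to DMSO baseline.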

As a reminder, the AC50 is the concentration at which the activity in the assay is half-maximal.

SMILES strings stand for the structures. Calls of active or inactive are those of the source. How the source made its calls: active means hit-call score of the fitted dose curve at least 0.9, where 1 is the maximum; inactive means score below 0.9.

E-selectin (Homo sapiens), sequence (P16581 whole entry, looked up): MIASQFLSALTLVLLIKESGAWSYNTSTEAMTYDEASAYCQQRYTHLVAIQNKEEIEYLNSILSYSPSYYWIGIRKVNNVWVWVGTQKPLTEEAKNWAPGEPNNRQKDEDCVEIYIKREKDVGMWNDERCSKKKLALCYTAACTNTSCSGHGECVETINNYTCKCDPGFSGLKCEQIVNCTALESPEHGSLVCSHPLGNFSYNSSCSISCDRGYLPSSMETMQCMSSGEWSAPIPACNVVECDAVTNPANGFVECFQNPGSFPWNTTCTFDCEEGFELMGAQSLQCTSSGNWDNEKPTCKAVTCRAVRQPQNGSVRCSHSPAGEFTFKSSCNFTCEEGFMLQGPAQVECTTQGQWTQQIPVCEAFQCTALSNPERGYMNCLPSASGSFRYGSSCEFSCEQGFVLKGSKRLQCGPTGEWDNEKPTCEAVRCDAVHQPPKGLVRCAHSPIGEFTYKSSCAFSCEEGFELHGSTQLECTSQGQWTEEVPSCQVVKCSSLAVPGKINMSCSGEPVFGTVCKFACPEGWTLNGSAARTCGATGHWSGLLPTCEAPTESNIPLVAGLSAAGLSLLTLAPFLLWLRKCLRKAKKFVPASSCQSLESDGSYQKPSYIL
Tumor necrosis factor (Homo sapiens), sequence (P01375 whole entry, looked up): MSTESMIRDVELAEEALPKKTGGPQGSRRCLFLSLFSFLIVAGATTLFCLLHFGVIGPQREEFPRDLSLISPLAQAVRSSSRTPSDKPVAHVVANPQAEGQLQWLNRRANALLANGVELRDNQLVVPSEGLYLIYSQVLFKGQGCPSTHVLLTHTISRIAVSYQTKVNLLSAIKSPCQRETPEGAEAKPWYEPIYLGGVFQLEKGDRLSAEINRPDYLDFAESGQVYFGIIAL

Consider `Cc1ccc(C(C)C)c(O)c1`, for which the outcome was “inactive” in [1]; “inactive” in experiment [2]; “inactive” in experiment [3]; “inactive” in the experiment with CD40, CD40 (gene 958) [4]; “inactive” in experiment [5]; “inactive” in experiment [6]. Moreover, the outcome in experiment [7], in experiment [8], in experiment [10], in [11], in experiment [12] and in [13] was inactive. For the same compound, the outcome with CD38, CD38 (gene 952) was “inactive”; in the experiment with CD40, CD40 (gene 958) [14] it was “inactive”; in the experiment with CD69, CD69 (gene 969), “inactive”; in [15] it was “inactive”; in experiment [16] it was “inactive”. In [9], the AC50 was 8.88 µM (active).

On to `CNC(=O)[C@H]1O[C@@H](n2cnc3c(NCc4cc(Cl)ccc4OCc4cc(C)no4)ncnc32)[C@H](O)[C@@H]1N`, for which the outcome in experiment [1] is “inactive”; in experiment [2] it was “inactive”; in [3], “inactive”; with CD40, CD40 (gene 958) [4] it was “inactive”; in experiment [5], “inactive”; in experiment [6], “inactive”. Also, the outcome in experiment [7] is “inactive”; in experiment [8], “inactive”; in [9], “inactive”; in experiment [11], “inactive”; in experiment [13] it was “inactive”; with CD38, CD38 (gene 952), “inactive”. For the same compound, the outcome with CD40, CD40 (gene 958) [14] was “inactive”; with CD69, CD69 (gene 969), “inactive”; in [16] it was “inactive”.

Regarding `Cc1nc(-c2ccc3c(c2)CCN(CCC2CCC(NC(=O)/C=C/c4ccc(F)cc4)CC2)CC3)no1` (stereo not given), the outcome in experiment [1], in experiment [2], in [3], in experiment [5], in [7] and in [8] was inactive. Moreover, the outcome was “inactive” in experiment [11]; “inactive” with CD69, CD69 (gene 969); “inactive” in experiment [16]. The AC50 in the experiment with CD40, CD40 (gene 958) [4] was 3.86 µM (active); in experiment [6], 6.69 µM (active); in experiment [9] it was 1.45 µM (active); in experiment [13] it was 9.3 µM (active); with CD38, CD38 (gene 952), 9.3 µM (active); in the experiment with CD40, CD40 (gene 958) [14] it was 6.43 µM (active).

As to `COc1cc(C=O)ccc1O`, the outcome was “inactive” in experiment [1]; “inactive” in experiment [2]; “inactive” in experiment [3]; “inactive” in the experiment with CD40, CD40 (gene 958) [4]; “inactive” in [5]; “inactive” in experiment [6]. In addition, the outcome in experiment [7], in experiment [8], in [9], in [10], in [11] and in experiment [13] was inactive. Moreover, the outcome with CD38, CD38 (gene 952) was “inactive”; in the experiment with CD40, CD40 (gene 958) [14], “inactive”; with CD69, CD69 (gene 969), “inactive”; in experiment [15], “inactive”; in experiment [16] it was “inactive”.
